Active and inactive are the calls of the source. The rule behind the calls is not given here.
assay: Brca1-Bard1 BiLC signal decrease – luminescence, single concentration, counter-screen for Mdm2/MdmX interaction inhibitor project, confirmation (AID 504668); conditions: Brca1/Bard1 bimolecular luciferase complementation counterscreen, at 8 µM, stronger effect = higher value

Structure (SMILES)	inhibition
c1ccc(CNc2nc(-c3ccccn3)nc3ccccc23)cc1	23.3% (active)
Cc1cccc([C@@H]2[C@@H]3C(=O)N(Cc4ccccc4)C(=O)[C@@H]3[C@]3(C)C(=O)N(c4ccc(C(F)(F)F)cc4)C(=O)N23)c1	33.2% (active)
O=C(Nc1cc(Cl)ccc1O)c1snnc1-c1ccccc1	23% (active)
COc1cc(OC)cc(C(=O)Oc2c(CN3CCOCC3)cc(Cl)c3cccnc23)c1	33.8% (active)
CCCCCCCCCCOC(=O)Cn1c(COc2cccc(C)c2)[n+](C)c2ccccc21	24.9% (active)
O=C(COc1ccc(F)cc1Cl)Nc1nc(-c2ccccn2)cs1	33.8% (active)
O=C(Nc1nc(-c2ccccn2)cs1)c1cccc(-n2cnnn2)c1	26.2% (active)
COc1ccc(-c2cc(C(=O)NNC3=NCCC3)c3c(C)nn(-c4ccccc4)c3n2)cc1	34.3% (active)
Oc1ccc(CN2CCc3ccccc3C2)c2cccnc12	24.4% (active)
N=c1n(CCO)c2ccccc2n1CCOc1ccc(Cl)cc1Cl	25.4% (active)
COc1ccc(C)cc1Nc1n[n+](-c2ccccc2)c(-c2c(OC)ccc3ccccc23)s1	29% (active)
CCCOCc1ccc(O)c2ncccc12	27.6% (active)
CCOc1ccc(CN2CCN(CC(O)Cn3c4ccccc4c4ccccc43)CC2)cc1 (stereo not given)	35.8% (active)
N#CCSc1nc2c(sc(=S)n2Cc2ccco2)c(=O)n1-c1ccc(F)cc1	31.6% (active)
O=C(CCc1ccccc1)N/N=C/c1cc(Br)ccc1O	26.9% (active)
CCOc1ccc2nc(NC3=NC(c4ccc(OC)cc4)CC(=O)N3)nc(C)c2c1 (stereo not given)	30.6% (active)
O=C(N/N=C(\c1ccccc1)c1cccnc1)c1cccc(F)c1	33.2% (active)
CC(=O)/C(C#N)=C1\NC(=O)C(Cc2ccccc2Cl)S1 (stereo not given)	30.1% (active)
Cc1ncc(CO)c(/C=N/Nc2ccc(C(F)(F)F)cn2)c1O	33.8% (active)
CC(C)CC(=O)NC(c1cccs1)c1ccc2cccnc2c1O (stereo not given)	25.3% (active)
O=C(/C=C/c1ccc(OCc2c(F)cccc2Cl)cc1)N1CCOCC1	27.7% (active)
Cc1c(C(=O)Nc2cccc(Cl)c2)oc2ccc(S(=O)(=O)N3CCC4(CC3)OCCO4)cc12	32.3% (active)
CCOC(=O)c1sc(NC(=O)Nc2cccc(Cl)c2)cc1C	34.4% (active)
COc1cc2c(ccc3cc(OC)c(OC)c(O)c32)cc1O	31.4% (active)
Cc1cc(C)c(S(=O)(=O)N2CCCCC2CCNC(=O)C(=O)NC2CC2)c(C)c1 (stereo not given)	25.4% (active)

Reference: PubChem BioAssay
